Hits are enriched below; roughly 21% of the tested compounds scored in any of these assays.
DT40 TDP1 CPT – qHTS for Inhibitors of human tyrosyl-DNA phosphodiesterase 1 (TDP1): qHTS in cells in presence of CPT; chicken DT40 Tdp1-/-;hTDP1 cells + 20 nM CPT, ATP luminescence, 48 h; Potency, µM (series often up to 46.2 µM), usual class: inhibitors; hit rate 12% among 420,000; AID 686979, 2013; note: nearly all actives have a fitted effect of over 55% in size
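Chicken DT40 Tdp1-/- cells complemented with human TDP1, 400 cells/well, exposed to compounds plus 20 nM camptothecin for at least 48 h at 37 C; viability read as ATP content by CellTiter-Glo luminescence.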
DRD3 agonist – qHTS of D3 Dopamine Receptor Agonist: qHTS; D(3) dopamine receptor (Homo sapiens), P35462; D3R DiscoveRx beta-arrestin cells, luminescence, 90 min; max activation, %; hit rate 0.58% among 410,000; AID 652048, 2013; in the data active = max activation above about 30%
Target sequence (P35462 whole entry, looked up): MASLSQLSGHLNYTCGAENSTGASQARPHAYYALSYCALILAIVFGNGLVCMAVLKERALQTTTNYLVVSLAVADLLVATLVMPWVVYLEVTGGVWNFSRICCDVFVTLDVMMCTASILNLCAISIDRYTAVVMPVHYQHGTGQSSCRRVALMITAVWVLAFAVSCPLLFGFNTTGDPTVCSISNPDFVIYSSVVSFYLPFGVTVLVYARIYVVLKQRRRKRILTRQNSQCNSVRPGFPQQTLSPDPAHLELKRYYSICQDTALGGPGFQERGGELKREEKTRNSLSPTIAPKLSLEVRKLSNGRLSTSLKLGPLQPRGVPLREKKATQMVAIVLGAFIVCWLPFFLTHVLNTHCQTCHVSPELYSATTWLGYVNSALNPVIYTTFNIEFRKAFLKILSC
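Agonist mode: compounds and dopamine controls were applied to plated cells for 90 min at 37 degrees C after an overnight attachment at 1500 cells/well. Luminescent read-out followed 30 - 60 minutes at room temperature with DiscoveRx detection reagent.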
ClpP mod – qHTS Assay for Activators of ClpP; purified B. subtilis ClpP, FRET peptide cleavage, 20 min; Potency, µM (series often up to 57.5 µM); hit rate 1.9% among 340,000; active = well fitted falling curve with a large enough effect; inconclusive = small, poorly fitted or top-dose-only effect; inactive = no such curve, though single readings can be large or run the other way; note: the source files actives as falling curves though it sought activators and does not explain the sign; nearly all actives have a fitted effect of over 65% in size
Target sequence (P80244 whole entry, looked up): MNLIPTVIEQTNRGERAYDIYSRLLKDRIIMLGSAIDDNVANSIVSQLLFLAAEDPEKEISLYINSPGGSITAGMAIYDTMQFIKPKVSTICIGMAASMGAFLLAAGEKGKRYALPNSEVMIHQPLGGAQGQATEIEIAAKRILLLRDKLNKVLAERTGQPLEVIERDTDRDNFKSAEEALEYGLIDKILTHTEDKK
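ClpP 10 microg/mL final, pH 8 Tris/KCl buffer with BSA, glycerol, Tween-20; compound pinned in; FRET-FV substrate; RT 20 min; Ex320/Em430; ΔFRET vs ADEP 5.8 microM, DMSO, no enzyme.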
IL-1B inflam inh – qHTS for Inhibitors of Inflammasome Signaling: IL-1-beta AlphaLISA Primary Screen. AID 743279, 2014. THP-1 LPS/ATP IL-1B secretion, AlphaLISA, 16 h; hits give low values. hit rate 4.7% among 360,000. activity change, % at 57.5 µM; in the data active = activity change below about -50%; inconclusive = mostly about -30% to -49%
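THP-1 cells pretreated 1 hr with compounds (up to 57.5 uM final), then stimulated with LPS (250 ng/mL final) plus ATP (1.25 mM final); secreted IL-1B measured by AlphaLISA after 16 hr, decreased signal indicating inhibition.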
D3 antag – qHTS of D3 Dopamine Receptor Antagonist: qHTS | D(3) dopamine receptor (Homo sapiens), P35462 | D3R cells, DiscoveRx beta-arrestin luminescence, antagonist mode; hits give low values | max response, negative = inhibition, % | hit rate 2.5% among 360,000 | AID 652054, 2013; in the data active = max response below about -50%; inconclusive = no clear call, values can overlap the other calls
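Cells expressing the human receptor were seeded at 1500 cells/well, incubated overnight at 37 degrees C in 5% CO2, then exposed to library compounds with dopamine controls for 90 minutes at 37 degrees C before luminescent detection.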
TDP1 cell noCPT – qHTS for Inhibitors of human tyrosyl-DNA phosphodiesterase 1 (TDP1): qHTS in cells in absence of CPT; hit rate 15% among 420,000; Potency, µM (titrated, usually from 46.2 µM), actives largely listed as inhibitors; DT40 Tdp1-/- hTDP1 cells, no CPT, ATP luminescence, 48 h; AID 686978, 2013; note: nearly all actives have a fitted effect of over 55% in size
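A cellular qHTS used chicken DT40 cells lacking endogenous Tdp1 but carrying stably transfected human TDP1. Compounds were applied without camptothecin, and cell growth kinetics were judged by ATP-dependent luminescence after ≥48 hr.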
Hits are given with their value; n = inactive; u = inconclusive; x = no result given; ! = not active in a repeat; [ ] = remark or other dose. Unless noted, calls come from the whole dose curve; as a rule, active = well fitted inhibition curve with a large enough effect; inconclusive = small, poorly fitted or top-dose-only effect; inactive = flat fitted curve, though single readings scatter.

SMILES	DT40 TDP1 CPT	DRD3 agonist	ClpP mod	IL-1B inflam inh	D3 antag	TDP1 cell noCPT
CCOC1=C2[C@H](c3ccccc3)N(S(=O)(=O)c3ccccc3)C[C@H]2n2c(=O)n(-c3ccccc3)c(=O)n2C1	n	n	n	n	n	n
O=C(Nc1ccc(OC(=O)c2cccnc2)cc1)c1cccnc1	n	n	n	n	n	n
Cc1cc(C)c2c(=O)cc(C(=O)NCCc3ccc(S(N)(=O)=O)cc3)oc2c1	n	n	n	x	x	n
CCc1ccc(CNC(=O)c2cc(-c3ccc(Br)s3)nc3ccccc23)cc1	u	n	n	x	x	18µM
CC(C)COc1ccc(C(=O)N(Cc2cccc(F)c2)C2CCS(=O)(=O)C2)cc1 (stereo not drawn)	21µM	n	n	x	x	u
CCN(CC)S(=O)(=O)c1ccc2nc(NC(=O)c3ccco3)sc2c1	n	n	n	n	n	n
CCc1ccc(-c2cc(C)no2)cc1S(=O)(=O)N1CCN(c2ccccc2)CC1	16µM	n	n	n	n	u
CC(C)(C)OC(=O)[C@H](Cc1ccccc1)NC(=O)c1nc[nH]c1C(=O)NC1CCN(C(=O)OC(C)(C)C)CC1	23µM	n	n	n	n	16µM
Cc1ccccc1C(=O)NNc1ccc(-c2csnn2)cc1	n	n	x	x	n	n
O=C(Nc1ccccc1NC(=O)NC1CCCCC1)NC1CCCCC1	u	n	n	-69	u	u
CNc1c(N)n(Cc2ccccc2)c(=O)[nH]c1=O	n	n	n	n	n	n
COc1ccccc1-c1nnc(C2CCN(C(=O)c3ccc(C)cc3)CC2)o1	n	n	n	x	x	u
Cc1ccc(C)c(N2CCN(CCN3CCCCC3)CC2)c1	n	n	n	n	n	u
CC(=O)c1c(C)[nH]c(C(=O)Nc2ccc(F)c(F)c2F)c1C	n	n	x	n	n	n
Cc1cc(C)n2nc(SCC(=O)N3CCN(c4ccccc4)CC3)nc2n1	n	n	32µM	n	n	n
C/C(=N/NC(=O)c1nnn(-c2nonc2N)c1COc1ccccc1)c1ccc(O)cc1	n	n	n	n	n	n
Cc1c(C(=O)N(C)C2CCOC2)sc2ncnc(NCc3ccc4c(c3)OCO4)c12 (stereo not drawn)	n[9.04 µM]	x	x	x	x	n
COc1ccc(-n2cnc3scc(-c4ccccc4)c3c2=O)cc1	n	n	x	n	n	u
CCC(C)c1ccccc1NC(=O)C(C)N(C)Cc1cccc(OC)c1 (stereo not drawn)	u	n	x	n	u	16µM
O=C(NC1CCCc2ccccc21)C1CCN(c2nnc(-n3cccc3)s2)CC1 (stereo not drawn)	23µM	n	n	n	u	u
COc1ccc(NC(=O)c2nc(C)c(C3(C)CC(c4ccccc4)=NO3)s2)cc1 (stereo not drawn)	1.03µM	n	n	n	n	5.8µM
O=C(N/N=C/c1c(Cl)[nH]c2ccccc12)c1ccc2c(c1)OCCO2	u	n	x	-56.9	n	u
CN(c1ccccc1)S(=O)(=O)c1ccc(Cl)c(C(=O)NCc2ccco2)c1	u	n	x	n	n	u
COc1cc2c(cc1OC)CN(C1CCC(C(C)(C)C)CC1)CC2 (stereo not drawn)	u	n	x	x	-88	21µM
O=C(Cn1c(=O)n(-c2ccc(F)cc2)c(=O)c2sc3ccccc3c21)NC1CCCCC1	n	n	u	x	x	n
SMILES	DT40 TDP1 CPT	DRD3 agonist	ClpP mod	IL-1B inflam inh	D3 antag	TDP1 cell noCPT
CCOc1ccc(NC(=O)Cn2c(=O)n(CCc3ccccc3)c(=O)c3c4c(sc32)CCCC4)cc1	n	n	n	x	x	n
Cn1cccc1C(=O)N1CCC[C@@]2(CCN(c3ncccn3)C2)C1	n	x	x	x	x	n
Cc1cc(C)c(S(=O)(=O)Nc2ccc3oc(C)c(C(=O)OC(C)C)c3c2)cc1C	u	n	n	x	x	13µM
Cc1ccc(Cl)cc1NC1=NC(=S)N(C(C)C)C12CCCCC2	u	n	n	n	n	18.4µM
CCCCNc1c(-c2ccc(OC)c(Sc3ccc(OC)cc3)c2)nc2cnccn12	u	62	u	n	n	23µM
Clc1cccc(-c2nc(NCCN3CCOCC3)c3ccccc3n2)c1	u	n	x	-86	n	u
COc1ccc(NC(=O)Nc2cccc3c2O[C@@H](CN(C)CC2CCCCC2)[C@@H](C)CN([C@H](C)CO)C3=O)cc1	23.1µM	n	n	n	n	u
CCOc1ccc(C2CC(=O)n3nc(-c4ccc(C)cc4)nc3S2)cc1OC (stereo not drawn)	n	n	n	x	x	n
CC1=C(C(=O)N2CCOCC2)CC(CC(=O)NC2CC2)C(=O)N1Cc1ccc(F)cc1 (stereo not drawn)	n	n	n	n	n	n
COc1ccc(C2=NN(C(=O)CCC(=O)O)C(c3ccc(OC)cc3)C2)cc1 (stereo not drawn)	n	n	x	n	n	n
CCC(C)NC(=O)c1sc2nc(C)c(C(=O)Nc3ccc(C)cc3C)c(-c3ccc(Br)cc3)c2c1N (stereo not drawn)	u	n	n	x	x	u
CN1CC2=Cc3ccccc3OC23Oc2ccccc2C=C3C1	u	n	3.5µM	-117	n	u
Cn1c(=O)c2c(nc(N/N=C/c3ccc(OC(=O)c4ccco4)cc3)n2Cc2ccccc2)n(C)c1=O	12µM	n	28µM	n	n	8.2µM
COCC(=O)N[C@@H]1c2ccccc2CC[C@@H]1OCc1ccccc1	n	n	n	n	u	n
CCc1ccc(OCC(=O)NNC(=O)c2cnccn2)c(Br)c1	5.8µM	n	n	n	n	8.2µM
Cc1cc(C)cc(Oc2ccc(NC(=O)C3CC=CCC3C(=O)O)cc2)c1 (stereo not drawn)	n	n	n	n	n	3.7µM
COc1ccccc1CNCc1cccc(Oc2ccccc2)c1	u	n	n	-82.8	n	u
OCCC1CN(Cc2nc(-c3ccc(F)cc3)cs2)CCN1CCc1ccccc1 (stereo not drawn)	u	n	n	n	n	u
CCCCC[C@H](C)N1C[C@@H](COCc2ccccc2)Oc2cc(N3CCC[C@@H]3COC)ccc2S1(=O)=O	21µM	n	n	n	n	18µM
Cc1cc2nccc(-c3ccc(Cl)c([N+](=O)[O-])c3)n2n1	n	n	x	n	n	u
COc1ccc(NC(=O)CCCN2C(=O)CCn3nc(-c4cn(C)c5ccccc45)cc32)cc1	23µM	n	n	x	x	18µM
Cc1ccn2c(NC3CCCCC3)c(-c3cccc(SC4CCCCC4)c3)nc2c1	16µM	n	u	-75!	n	8.2µM
OCc1nc2ccccc2n1CCCCOc1ccccc1	u	n	x	n	n	u
CCOC(=O)c1ccc(NC(=O)c2ccccc2[N+](=O)[O-])cc1	n	n	n	n	n	18.4µM
Cc1ccc(S(=O)(=O)CNC(=S)c2ccc3ccccc3c2)cc1	u	n	n	u	n	18µM
CC1CCN(C(=O)CCN2C(=O)C3C4C=CC(C4)C3C2=O)CC1 (stereo not drawn)	n	n	n	n	n	n

Bioassay records as filed in PubChem BioAssay.
